Test results taken from PubChem BioAssay (NCI).
About 83,000 compounds went through this panel and 20% of them were active in at least one assay; those are over-represented in the sample as a whole.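 The endpoint reported here, percent growth, reads 100 for growth as untreated, 0 for no net growth and -100 for all cells dead.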 Calls of active or inactive are those of the source. The calls were made as follows: active = growth percent below 10; inactive = the rest.

How the values were obtained:
Assay in all cases: NCI-60 one-dose screen, 48 h (100 = growth as untreated, 0 = no growth, -100 = all killed)
NCI-H23 lung = conditions: 10 µM unless noted
NCI-H226 lung = conditions: 10 µM unless noted
NCI-H322M lung = conditions: 10 µM unless noted
NCI-H460 lung = conditions: 10 µM unless noted
HOP-92 NSCLC = conditions: 10 µM
NCI-H522 lung = conditions: 10 µM
A549/ATCC NSCLC = conditions: 10 µM unless noted
786-0 renal = conditions: 10 µM unless noted
COLO 205 colon = conditions: 10 µM unless noted

Measured: growth

O=C1Nc2ccccc2/C1=C/c1cn(CC(O)Cn2cc(/C=C3\C(=O)Nc4ccccc43)c3ccccc32)c2ccccc12 (centres undefined)
active: NCI-H23 lung -67.3% | NCI-H226 lung -74.9% | NCI-H322M lung -39.1% | NCI-H460 lung -65.1% | HOP-92 NSCLC -73.9% | NCI-H522 lung -17.4% | A549/ATCC NSCLC -11.6% | 786-0 renal -70.9%

CCc1c(C)c2ccc(OCC(=O)N=Nc3c(O)[nH]c4ccccc34)c(C)c2oc1=O
inactive: NCI-H226 lung 12.4% | HOP-92 NSCLC 29.7% | A549/ATCC NSCLC 30.2%
active: NCI-H23 lung 5.58% | NCI-H322M lung -14.2% | NCI-H460 lung -46.7% | NCI-H522 lung -9.85% | 786-0 renal -22.9%

CCCCCCCCC/C(=N\NC(=O)c1ccncc1)c1ccc(O)c(O)c1O
inactive: NCI-H23 lung 21.8% | NCI-H226 lung 34.4% | NCI-H322M lung 36.1% | HOP-92 NSCLC 46.6% | NCI-H522 lung 36% | A549/ATCC NSCLC 13.5% | 786-0 renal 11.1%
active: NCI-H460 lung 4.14%

N=C(N)c1ccc(-c2ccc(-c3ccc(F)cc3)s2)cc1
active: NCI-H23 lung -91.8% | NCI-H226 lung -77.3% | NCI-H322M lung -91.2% | NCI-H460 lung -88.9% | HOP-92 NSCLC -86.2% | NCI-H522 lung -58.9% | A549/ATCC NSCLC -74.2% | 786-0 renal -82.1%

COc1nc(OC)nc(-c2cc(-c3cc(OC)c(OC)c(OC)c3)no2)n1
inactive: NCI-H23 lung 101% | NCI-H226 lung 92.8% | NCI-H322M lung 115% | NCI-H460 lung 101% | HOP-92 NSCLC 95.4% | NCI-H522 lung 95.7% | A549/ATCC NSCLC 88.8% | 786-0 renal 93.9%

O=C(Cc1ccccc1[N+](=O)[O-])c1ccc2c(c1)OCO2
inactive: NCI-H23 lung 99.3% | NCI-H226 lung 97.1% | NCI-H322M lung 103% | NCI-H460 lung 101% | HOP-92 NSCLC 82% | NCI-H522 lung 91.7% | A549/ATCC NSCLC 98.1% | 786-0 renal 94.3%

COc1ccc2c(c1)/C(=C1/S/C(=N/c3nnc(C)s3)NC1=O)C(=O)N2Cc1ccc(Br)cc1
inactive: NCI-H23 lung 26.5% | NCI-H226 lung 54.7% | NCI-H322M lung 35.1% | HOP-92 NSCLC 25.7% | NCI-H522 lung 29.6% | A549/ATCC NSCLC 20.7% | 786-0 renal 34%
active: NCI-H460 lung 6.08%

Oc1ccc(CN(Cc2ccc(C(F)(F)F)cc2)Cc2ccc(O)c3ncccc23)c2cccnc12
active: NCI-H460 lung 1.74% | HOP-92 NSCLC -3.41% | NCI-H522 lung 3.25% | A549/ATCC NSCLC 1.19%
inactive: NCI-H23 lung 17.4% | NCI-H226 lung 18.3% | NCI-H322M lung 31.5% | 786-0 renal 11.4%

N=C(N)c1ccc(-c2ccc(-c3ccc(Cl)cc3)s2)s1
active: NCI-H23 lung -69.9% | NCI-H226 lung -53.3% | NCI-H322M lung -74.9% | NCI-H460 lung -66.2% | HOP-92 NSCLC -71.6% | NCI-H522 lung -2.36% | A549/ATCC NSCLC -69.1% | 786-0 renal -62.6%

N=c1c2c(=O)n3c(nc2nc2sc4ccc(Cl)cc4n12)-c1ccccc1Sc1ccccc1-3
active: NCI-H23 lung 8.13% | HOP-92 NSCLC 6.89%
inactive: NCI-H226 lung 29.1% | NCI-H322M lung 16.4% | NCI-H460 lung 10.7% | NCI-H522 lung 12.9% | A549/ATCC NSCLC 22.4% | 786-0 renal 24.6%

Cc1ccc(OCCn2ccc(=O)n(CCOc3ccc(Cl)cc3C(=O)c3cc(C)cc(C)c3)c2=O)cc1
inactive: NCI-H23 lung 54.4% | NCI-H226 lung 62.9% | NCI-H322M lung 84.1% | NCI-H460 lung 37.2% | HOP-92 NSCLC 45.9% | NCI-H522 lung 23.3% | A549/ATCC NSCLC 41.7% | 786-0 renal 57.4%

COc1cc2c(/C=C3\C(=O)Nc4ccc(Br)cc43)c(Cl)n(C)c2cc1C
active: NCI-H460 lung 8.86% | HOP-92 NSCLC -4.95% | NCI-H522 lung -3.92% | 786-0 renal -17.3% | COLO 205 colon 6.03%
inactive: NCI-H23 lung 20.6% | NCI-H226 lung 45.1% | NCI-H322M lung 17.2% | A549/ATCC NSCLC 24%

c1ccc(-c2cn3ccnc3c(-c3ccc4ncn(C5CCCCC5)c4c3)n2)cc1
inactive: NCI-H23 lung 54.7% | NCI-H226 lung 66.1% | NCI-H322M lung 94.8% | NCI-H460 lung 62.2% | HOP-92 NSCLC 46.3% | NCI-H522 lung 41.9% | A549/ATCC NSCLC 66.7% | 786-0 renal 63.2%

CCOC(=O)CCCCCCCCC(=O)OCC
inactive: NCI-H23 lung 96.3% | NCI-H226 lung 103% | NCI-H322M lung 97.6% | NCI-H460 lung 108% | HOP-92 NSCLC 98.6% | NCI-H522 lung 105% | A549/ATCC NSCLC 107% | 786-0 renal 106% | COLO 205 colon 108%

C=C(C)[C@@H]1CC[C@]2(COC(=O)c3ccccc3C(=O)O)CC[C@]3(C)[C@H](CC[C@@H]4[C@@]5(C)CCCNC(C)(C)[C@@H]5CC[C@]43C)[C@@H]12
inactive: NCI-H23 lung 80.7% | NCI-H226 lung 66.3% | NCI-H322M lung 93.3% | NCI-H460 lung 55.9% | HOP-92 NSCLC 86.1% | NCI-H522 lung 78.3% | A549/ATCC NSCLC 61.4% | 786-0 renal 84.4%

COc1ccc(Cn2cc3c(c2)-c2oncc2CC3)cc1OC
inactive: NCI-H23 lung 16.9% | NCI-H226 lung 31.4% | NCI-H322M lung 22.9% | HOP-92 NSCLC 84.4% | NCI-H522 lung 20.5% | A549/ATCC NSCLC 25.9% | 786-0 renal 22%
active: NCI-H460 lung 1.13% | COLO 205 colon -18.2%

CCCCCCCCc1ccc(OCCOCC[N+](C)(C)CC)cc1 (tested in a mixture with another compound)
inactive: NCI-H23 lung 26.8% | NCI-H226 lung 56.5% | NCI-H322M lung 94% | NCI-H460 lung 39.9% | A549/ATCC NSCLC 69.5% | 786-0 renal 87.8%
active: HOP-92 NSCLC 6.23% | NCI-H522 lung 3.68% | COLO 205 colon -42.1%

COc1ccc(-c2nc(SCC(C)C)nc(Nc3ccccc3)c2C#N)cc1
inactive: NCI-H23 lung 86.3% | NCI-H226 lung 83% | NCI-H322M lung 70.8% | NCI-H460 lung 18.7% | HOP-92 NSCLC 88% | NCI-H522 lung 88.3% | A549/ATCC NSCLC 48% | 786-0 renal 51.9%

c1ccc(Nc2ccccn2)cc1
inactive: NCI-H23 lung 103% | NCI-H226 lung 130% | NCI-H322M lung 106% | NCI-H460 lung 115% | HOP-92 NSCLC 97.9% | NCI-H522 lung 91.7% | A549/ATCC NSCLC 98.9% | 786-0 renal 95.1% | COLO 205 colon 99.8%

O=C(O)/C(Br)=C/c1c[nH]c2ccc(Br)cc12
inactive: NCI-H23 lung 99.6% | NCI-H226 lung 108% | NCI-H322M lung 116% | NCI-H460 lung 122% | HOP-92 NSCLC 174% | NCI-H522 lung 110% | A549/ATCC NSCLC 117% | 786-0 renal 101% | COLO 205 colon 156%

Nc1ncn([C@@H]2O[C@H](CO)[C@@H](O)C2(F)F)c(=O)n1
active: NCI-H460 lung 9.34%
inactive: NCI-H23 lung 30.6% | NCI-H226 lung 52.3% | NCI-H322M lung 70% | HOP-92 NSCLC 34.3% | NCI-H522 lung 86.9% | A549/ATCC NSCLC 37.9% | 786-0 renal 26.3%

CC(C)(C)C(=O)CCCCCCCC/C=C/CCCC(O)c1ccco1 (centres undefined)
inactive: NCI-H23 lung 102% | NCI-H226 lung 112% | NCI-H322M lung 95.5% | NCI-H460 lung 112% | HOP-92 NSCLC 79.1% | NCI-H522 lung 120% | A549/ATCC NSCLC 108% | 786-0 renal 94.5% | COLO 205 colon 124%

CC1=NN(c2cccc(Cl)c2)C(=O)/C1=C\c1cn(-c2nc(N3CCOCC3)nc(N3CCOCC3)n2)c2ccccc12
inactive: NCI-H23 lung 100% | NCI-H226 lung 99.8% | NCI-H322M lung 91.9% | NCI-H460 lung 112% | HOP-92 NSCLC 90.6% | NCI-H522 lung 88.9% | A549/ATCC NSCLC 99.2% | 786-0 renal 102%

[2H]c1nc(=Nc2cc(NC(=O)C=C)c(N(C)CCN(C)C)cc2OC)[nH]c(-c2cn(C([2H])([2H])[2H])c3ccccc23)c1[2H]
active: NCI-H322M lung 2.1%
inactive: NCI-H23 lung 60.3% | NCI-H226 lung 75.2% | NCI-H460 lung 57.3% | HOP-92 NSCLC 22.9% | NCI-H522 lung 13.3% | A549/ATCC NSCLC 40.6% | 786-0 renal 48.7%

COc1cc2ncnc(Nc3ccc4c(cnn4C(=O)Nc4ccccc4)c3)c2cc1OC
inactive: NCI-H23 lung 100% | NCI-H226 lung 103% | NCI-H322M lung 81.1% | NCI-H460 lung 103% | HOP-92 NSCLC 82.8% | NCI-H522 lung 89.4% | A549/ATCC NSCLC 72.9% | 786-0 renal 81.5%

O=C1NCCN1/N=C/c1c(Cl)nc2n1CCS2
inactive: NCI-H23 lung 106% | NCI-H226 lung 151% | NCI-H322M lung 94.6% | NCI-H460 lung 111% | HOP-92 NSCLC 51.3% | NCI-H522 lung 34.3% | A549/ATCC NSCLC 113% | 786-0 renal 90% | COLO 205 colon 133%

CC(=O)Nc1ccc(CC#N)cc1Br
inactive: NCI-H23 lung 110% | NCI-H226 lung 96.4% | NCI-H322M lung 105% | NCI-H460 lung 101% | HOP-92 NSCLC 94% | NCI-H522 lung 92.9% | A549/ATCC NSCLC 103% | 786-0 renal 101% | COLO 205 colon 109%

CC[C@H](Nc1ncnc2nc[nH]c12)c1nc2cccc(NCc3ccc(C(=O)NO)o3)c2c(=O)n1-c1ccccc1
inactive: NCI-H23 lung 98.1% | NCI-H226 lung 109% | NCI-H322M lung 97.4% | NCI-H460 lung 111% | HOP-92 NSCLC 82.6% | NCI-H522 lung 76.7% | A549/ATCC NSCLC 102% | 786-0 renal 94.1% | COLO 205 colon 115%
